Assay in all cases: NCI-60 one-dose screen, 48 h (100 = growth as untreated, 0 = no growth, -100 = all killed)
In test [1] the test system is DU-145 prostate. The settings on record: 10 µM unless noted.
Test [2] has as its system K-562 leukemia. As to conditions: 10 µM unless noted.
For test [3], the system named is MALME-3M melanoma. The settings on record: 10 µM unless noted.
The test system of test [4] is MDA-MB-231 breast. The settings on record: 10 µM unless noted.
The subject of test [5] is RXF 393 renal. As to conditions: 10 µM unless noted.
The subject of test [6] is SF-268 CNS. As to conditions: 10 µM unless noted.
For test [7], the system named is SF-295 CNS. The settings on record: 10 µM unless noted.
The subject of test [8] is SF-539 CNS. The settings on record: 10 µM unless noted.
Test [9] concerns UACC-257 melanoma. The settings on record: 10 µM.
The test system of test [10] is M14 melanoma. As to conditions: 10 µM unless noted.

This passage reports growth results from PubChem BioAssay (NCI).

Structures are written as SMILES. This is part of a sample that, as a whole, favours compounds with a hit. Of some 83,000 tested, about 20% had one in any assay.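 48-hour exposure, single concentration, 96-well plates; percent growth endpoint where 0 means no net growth. Active: below 10.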 Unmarked numbers belong to inactive results. Activity calls are given as the source filed them.

As to `CC(C)(C)n1nnnc1C(Nc1nccs1)c1cc2cccc3ccc4cccc1c4c32` (stereo not given), the growth is 107% in test [1]; 102% in test [2]; 97% in [3]; 99.3% in test [4]; 92.1% in test [5]; 100% in test [6]. In addition, the growth is 93.1% in [7], 92.9% in test [8], 100% in test [9] and 106% in test [10].

Take `CN1CCN(Cc2ccc(NC(=O)c3cncc(C#Cc4[nH]nc5ncncc45)c3)cc2C(F)(F)F)CC1`: the growth is 56.6% in test [1]; 12.4% in [2]; -5.86% (active) in test [3]; 22.9% in test [4]; 43.4% in test [5]; 73.7% in test [6]. The growth in test [7] is 97%; in test [8], 43.4%; in test [9], 86.1%; in test [10] it was 15%.

In the case of `COc1ccc(OC)c([C@H]2c3[nH]c4ccccc4c3C[C@H]3C(=O)N(CCCCCCC(=O)NO)CC(=O)N23)c1`, the growth in test [1] is 90.1%; in test [2], 54.2%; in [3], 61.6%; in test [4], 82.3%; in test [5], 107%; in test [6], 104%. Besides, the growth in test [7] is 94.7%; in test [8], 78.5%; in test [9], 67.2%; in test [10], 83.3%.

In the case of `Cc1cn(-c2cc(NC(=O)c3cncc(C#Cc4cnc5ccc(OCCCS(C)(=O)=O)nn45)c3)cc(C(F)(F)F)c2)cn1`, the growth was 12.6% in [1]; 11% in [2]; 11.7% in test [3]; 14.4% in test [4]; -74.5% (active) in test [5]; -5.33% (active) in test [6]. The growth in test [7] is 54.6%; in test [8], 6.3% (active); in [9], 64.4%; in [10], 18%.

`CS(=O)c1nccc(-c2c(-c3ccc(F)c(OCc4ccccc4)c3)nc3sccn23)n1` (stereo not given): the growth in test [1] was 4.02% (active); in [2] it was 17.8%; in test [3], 91.7%; in test [4] it was 93.8%; in test [5], 96.6%; in test [6] it was 105%. The growth in test [7] is 101%; in [8] it was 94.6%; in test [9], 19.8%; in test [10] it was 96.5%.

Regarding `Cc1ccccc1NC1CC(=O)N(c2ccc(Cl)cc2Cl)C1=O` (stereo not given), the growth in [1] is 103%; in test [2] it was 107%; in [3] it was 98.9%; in test [4], 104%; in test [5] it was 112%; in test [6] it was 99.4%. In addition, the growth was 102% in test [7], 93.1% in test [8], 98.5% in [9] and 102% in test [10].

On to `O=C(NNc1nc2cc(F)c(F)cc2n2cccc12)c1cccnn1`, for which the growth in test [1] is 24.3%; in [2], 13.3%; in [3] it was 17.8%; in test [4] it was 32.4%; in test [5], 40.1%; in test [6], 14%. Also, the growth was 8.56% (active) in test [7], 0.368% (active) in test [8], 5.44% (active) in [9] and 11.2% in [10].

Turning to `O=C1c2c(c3c4cc(Br)ccc4[nH]c3c3ccc4ccccc4c23)C(=O)N1CCN1CCNCC1`, the growth in test [1] is 72.1%; in test [2] it was -25.7% (active); in test [3], 80.5%; in test [4] it was 84.1%; in test [5], 82.8%; in test [6] it was 72.7%. Also, the growth in [7] was 73.6%; in [8], 87.1%; in test [9], 98.3%; in test [10] it was 87.6%.

Regarding `C#C[C@]1(O)CC[C@H]2[C@@H]3CC=C4c5sc(C6CC6)nc5CC[C@]4(C)[C@H]3CC[C@@]21C`, the growth was 92.3% in [1]; 35.3% in test [2]; 107% in [3]; 91.3% in test [4]; 5.22% (active) in [5]; 86.5% in test [6]. Also, the growth in test [7] was 43.7%; in [8] it was 66.4%; in test [9] it was 78.9%; in test [10], 77.9%.

For the compound `Cc1cc(NS(=O)(=O)c2ccc(-c3cnc(C4CC4)o3)cc2)ccc1I`, the growth in test [1] was 26%; in test [2] it was 11.6%; in [3], 48.8%; in test [4], 40.9%; in test [5], 10.8%; in test [6], 65.1%. Moreover, the growth is -2.36% (active) in test [7], 11.5% in test [8], 66.8% in [9] and 24.6% in test [10].

Consider `CC[C@@](C)(NC(=O)C(C)(C)NC(=O)[C@@H](NC(=O)[C@@H]1CCCN1C(=O)C(C)(C)NC(=O)[C@H](CC(C)C)NC(=O)CNC(=O)C(C)(C)NC(=O)[C@@H](NC(=O)C(C)(C)NC(=O)[C@H](CCC(N)=O)NC(=O)[C@H](C)NC(=O)C(C)(C)NC(=O)[C@H](C)NC(=O)C(C)(C)NC(=O)[C@H](C)NC(=O)C(C)(C)NC(C)=O)C(C)C)C(C)C)C(=O)N[C@@H](CCC(N)=O)C(=O)N[C@@H](CCC(N)=O)C(=O)N[C@H](CO)CC1CCCCC1`, for which the growth is 35.1% [5 µM] in test [1]; 32.1% [5 µM] in [2]; -18.4% [5 µM] (active) in test [3]; 32.7% [5 µM] in [4]; 23.7% [5 µM] in [5]; 32.6% [5 µM] in test [6]. For the same compound, the growth was 81.8% [5 µM] in test [7], 18.8% [5 µM] in test [8] and 58.4% [5 µM] in test [10].

Consider `O=c1c2c(O)cccc2oc2c3c(cc(O)c12)O[C@H]1OC=C[C@@H]31`, for which the growth in test [1] is 98%; in test [2] it was 96.2%; in test [3], 95.2%; in test [4], 83.2%; in [5] it was 99.1%; in test [6], 94.7%. Moreover, the growth in test [7] is 89.5%; in test [8] it was 98.4%; in test [10] it was 101%.

With `Cc1cc(O)c(=O)cc2c1C[C@H]1CC(C)(C)/C=C/C[C@]3(C)Oc4cc(=O)c(O)cc(C)c4C[C@H]3C[C@H](O)[C@@]1(C)O2`, the growth is 16.1% in test [1]; -42.7% (active) in [2]; -8.22% (active) in test [3]; 17.4% in test [4]; 5.24% (active) in [5]; 16.6% in test [6]. Besides, the results for the growth in [7], in test [8] and in test [10] were 4.92% (active), 7.55% (active) and -25.9% (active), respectively.

As to `Cc1ccc(-c2nnc3sc(C4=Cc5ccccc5OC=C4)nn23)cc1`, the growth was 114% in test [1]; 104% in test [2]; 97.6% in [3]; 94.1% in test [4]; 105% in test [6]; 98.9% in [7]. Moreover, the growth in [8] was 95.3%; in test [9] it was 88.4%; in test [10] it was 99.8%.

For `COc1cc(O)c2c(c1)[C@H]1O[C@@H]1C[C@H](O)[C@H](O)C(=O)/C=C\C[C@H](C)OC2=O`, the growth in test [1] is 55.3%; in test [2], 29.9%; in test [3], -24.1% (active); in [4], 48.7%; in test [5], 8.74% (active); in test [6], 74.4%. Moreover, the growth in test [7] is 81.7%; in test [8], 61.7%; in test [10], 9.43% (active).

Turning to `CC(C)C[C@H]1C(=O)O[C@H](C(C)C)C(=O)N(C)[C@@H](C(C)C)C(=O)O[C@H](C(C)C)C(=O)N(C)[C@@H](C(C)C)C(=O)O[C@H](C(C)C)C(=O)N1C`, the growth in [1] is 24.4%; in [2] it was 8.19% (active); in [3] it was 18%; in test [4], 8.5% (active); in test [5] it was 19.1%; in test [6] it was 20.4%. Moreover, the growth in test [7] is 5.53% (active); in test [8], 22.3%; in test [10] it was 18.5%.

For `Clc1ccc(-c2nc3ccc(/C(=N\N=C\c4ccccc4)c4ccccc4)cc3[nH]2)cc1`, the growth was 92.5% in test [1]; 53.6% in test [2]; 97.6% in test [3]; 95.8% in [4]; 90.1% in test [5]; 92.5% in test [6]. The growth is 80.7% in test [7], 92.7% in [8], 101% in [9] and 77.4% in test [10].

`CC(=O)NC(C)(C)C(=O)N1CCC[C@H]1C(=O)NC(C)(C)C(=O)N[C@@H](C)C(=O)NC(C)(C)C(=O)N[C@@H](C)C(=O)N[C@@H](CCC(N)=O)C(=O)NC(C)(C)C(=O)N[C@H](C(=O)NC(C)(C)C(=O)NCC(=O)N[C@@H](CC(C)C)C(=O)NC(C)(C)C(=O)N1CCC[C@H]1C(=O)N[C@H](C(=O)NC(C)(C)C(=O)NC(C)(C)C(=O)N[C@@H](CCC(N)=O)C(=O)N[C@@H](CCC(N)=O)C(=O)N[C@H](CO)Cc1ccccc1)C(C)C)C(C)C`: the growth in test [1] was 62.9% [4.25 µM]; in [2], 42.8% [4.25 µM]; in [3], 57.1% [4.25 µM]; in test [4], 77.7% [4.25 µM]; in test [5] it was 82.7% [4.25 µM]; in [6], 64.3% [4.25 µM]. Also, the growth was 55.1% [4.25 µM] in [7], 62.2% [4.25 µM] in test [8] and 68.5% [4.25 µM] in test [10].

`CCCCCCCCCC[C@@H](C)[C@@H]1CC(=O)N[C@H]([C@@H](C)O)C(=O)N[C@@H](C)C(=O)N[C@H](C)C(=O)N[C@@H](CCC(N)=O)C(=O)N[C@H](Cc2ccc(O)cc2)C(=O)N[C@@H](C(C)CC)C(=O)O1` (stereo not given in full): the growth in [1] is 57.1%; in [2], 40.6%; in test [3] it was 65.7%; in test [4], 96.6%; in test [5], 97.5%; in test [6], 84.8%. Also, the growth is 36.2% in test [7], 60.5% in test [8] and 79.4% in test [10].

As to `Cc1occc1-c1nc2s/c(=C\c3cn(-c4ccccc4)nc3-c3ccccc3)c(=O)n2n1`, the growth in test [1] was 106%; in test [2], 106%; in test [3], 101%; in test [4] it was 97.8%; in test [6], 101%; in test [7], 101%. For the same compound, the values for the growth in test [8], in [9] and in [10] were 91.2%, 96% and 100%, respectively.

In the case of `CC1CCc2c(sc3nc(SCC(=O)N/N=C/c4cccc(O)c4O)n(-c4ccccc4)c(=O)c23)C1` (stereo not given), the growth in [1] was 74.7%; in test [2] it was 77.6%; in test [3], 95.1%; in test [4] it was 84.6%; in [5], -2.02% (active); in test [6], 105%. Moreover, the growth in test [7] was 86.7%; in test [8], 94.7%; in [9], 100%; in [10], 84.4%.

Regarding `CC1(C)CC[C@]2(C(=O)N3CCCNCC3)CC[C@]3(C)C(=CC[C@@H]4[C@@]5(C)CCC(=O)C(C)(C)[C@@H]5CC[C@]43C)[C@H]2C1`, the growth is 108% in test [1]; 96.8% in test [2]; 110% in test [3]; 106% in test [4]; 102% in test [6]; 104% in [7]. Moreover, the growth was 97.2% in test [8], 105% in test [9] and 110% in test [10].
